{"source": "PubChem BioAssay (NCI)", "note": "About 83,000 compounds went through this panel and 20% of them were active in at least one assay; those are over-represented in the sample as a whole.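 Values shown are percent growth following 48 h exposure of cells in 96-well plates to a single concentration of compound; below 10 was considered active.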 Values without a mark were called inactive. Calls of active or inactive are those of the source.", "data": [{"test_system": "ACHN renal", "assay": "NCI-60 one-dose screen, 48 h (100 = growth as untreated, 0 = no growth, -100 = all killed)", "conditions": "10 µM unless noted", "values": [{"smiles": "C=CCNC(=S)N/C=C(/C(=O)c1ccccc1)c1ccccc1", "growth": "97.7%"}, {"smiles": "Cc1ccc(C2CCCCC2)cc1Br", "growth": "101%"}, {"smiles": "OCCc1ccc(Cl)cc1", "growth": "105%"}, {"smiles": "C/C(O)=C(/C=N/C(=S)Nc1ccccc1)C(=O)Nc1ccccc1C", "growth": "103%"}, {"smiles": "CC1(C)OC(=O)CC1=O", "growth": "101%"}, {"smiles": "CN(C)CCOC(=O)Nc1ccc(Cc2ccc(NC(=O)OCCN(C)C)cc2)cc1", "growth": "86.8% [100 µM]"}, {"smiles": "O=c1nc(Nc2cccc(Cl)c2)oc2cc(Cl)oc(=O)c12", "growth": "81.3%"}, {"smiles": "OCCNc1ccccc1", "growth": "108%"}, {"smiles": "O=C(Oc1ccccc1Cl)c1ccc(Cl)cc1Cl", "growth": "103%"}, {"smiles": "COc1cc(OC)c2cc(C(=O)c3ccc(C#N)cc3)c(=O)oc2c1", "growth": "95.2%"}, {"smiles": "CC(C)C1CCC(C)C(O)C1", "note": "(configuration not stated)", "growth": "104%"}, {"smiles": "O=C(NC1CCCCC1)c1ccc(Cl)cc1", "growth": "104%"}, {"smiles": "O=C1C=Cc2ccccc2/C1=C/c1[nH]c(=O)[nH]c1O", "growth": "55.3%"}, {"smiles": "NC(CO)(CO)c1ccccc1", "growth": "112%"}, {"smiles": "Nc1cc(N)ncn1", "growth": "102%"}, {"smiles": "S=C(Sc1ccc(Cl)cc1)Sc1ccc(Cl)cc1", "growth": "70%"}, {"smiles": "CCOc1ccc(C(=O)O)cc1", "growth": "109%"}, {"smiles": "COc1cccc(C(=O)NNC(=O)c2cccc3ccccc23)c1", "growth": "106%"}]}, {"test_system": "CAKI-1 renal", "assay": "NCI-60 one-dose screen, 48 h (100 = growth as untreated, 0 = no growth, -100 = all killed)", "conditions": "10 µM unless noted", "values": [{"smiles": "NC(=O)N1CCOCC1", "growth": "115%"}, {"smiles": "N#Cc1ccc(OC(=O)Nc2c(Cl)cc(Cl)cc2Cl)cc1", "growth": "89.7%"}, {"smiles": "CCOC(=O)/C(C)=C\\c1ccc(OC)c(OC)c1", "growth": "96.1%"}, {"smiles": "O=S(Cc1ccccc1)/C(=C/NC(=S)Nc1ccccc1)c1ccccc1", "note": "(configuration not stated)", "growth": "94.8%"}, {"smiles": "C/C(=N\\O)c1ccccn1", "growth": "95.3%"}, {"smiles": "CC(C)NC(=O)OCc1c(COC(=O)NC(C)C)c(-c2ccc(Cl)cc2)n2c1CCC2", "growth": "6.56% (active)"}, {"smiles": "CC(=O)NNC(=S)/N=C\\C(C(=O)c1ccccc1)=C(/O)c1ccccc1", "growth": "98.3%"}, {"smiles": "C=CCS(C)(=O)=O", "growth": "92.5%"}, {"smiles": "O=C(NCc1ccccc1)c1cccc([N+](=O)[O-])c1", "growth": "102%"}, {"smiles": "c1ccc(-c2ccc3ccccc3c2)cc1", "growth": "97.9%"}, {"smiles": "Cc1ccccc1NC(=O)Oc1ccc(Cl)cc1C(=O)c1ccccc1", "growth": "91.7%"}, {"smiles": "CCC(C)c1c(N)n(S(=O)(=O)c2ccc(C)cc2)oc1=O", "note": "(configuration not stated)", "growth": "96.5%"}, {"smiles": "O=Cc1c(O)c2ccccc2[nH]c1=O", "growth": "98.1%"}, {"smiles": "COC(=O)c1ccccc1C(=O)c1c(C)cc(C)cc1C", "growth": "96.4%"}, {"smiles": "N=C(N)c1nn(C2OC(CO)C(O)C2O)c2nc[nH]c(=O)c12", "note": "(configuration not stated)", "growth": "1.5% (active)"}, {"smiles": "COc1cccc(C(=O)O)c1OC", "growth": "97.4%"}, {"smiles": "O=C(O)c1cc(I)ccc1O", "growth": "103%"}, {"smiles": "CC(=O)NNC(=S)N/C=C/c1c(C)ccc([N+](=O)[O-])c1[N+](=O)[O-]", "growth": "98.8%"}, {"smiles": "NNc1ncnc2c1ncn2C1OC(CO)C(O)C1O", "note": "(configuration not stated)", "growth": "36.1%"}, {"smiles": "C=CCNC(=S)N/C=C(/C(=O)c1ccccc1)c1ccccc1", "growth": "101%"}, {"smiles": "Cc1ccc(C2CCCCC2)cc1Br", "growth": "90.3%"}, {"smiles": "OCCc1ccc(Cl)cc1", "growth": "92.7%"}, {"smiles": "C/C(O)=C(/C=N/C(=S)Nc1ccccc1)C(=O)Nc1ccccc1C", "growth": "101%"}, {"smiles": "CC1(C)OC(=O)CC1=O", "growth": "90.4%"}, {"smiles": "CN(C)CCOC(=O)Nc1ccc(Cc2ccc(NC(=O)OCCN(C)C)cc2)cc1", "growth": "73% [100 µM]"}, {"smiles": "O=c1nc(Nc2cccc(Cl)c2)oc2cc(Cl)oc(=O)c12", "growth": "79.6%"}, {"smiles": "OCCNc1ccccc1", "growth": "96.7%"}, {"smiles": "O=C(Oc1ccccc1Cl)c1ccc(Cl)cc1Cl", "growth": "99.8%"}, {"smiles": "COc1cc(OC)c2cc(C(=O)c3ccc(C#N)cc3)c(=O)oc2c1", "growth": "84.6%"}, {"smiles": "CC(C)C1CCC(C)C(O)C1", "note": "(configuration not stated)", "growth": "98%"}, {"smiles": "O=C(NC1CCCCC1)c1ccc(Cl)cc1", "growth": "102%"}, {"smiles": "O=C1C=Cc2ccccc2/C1=C/c1[nH]c(=O)[nH]c1O", "growth": "68.7%"}, {"smiles": "NC(CO)(CO)c1ccccc1", "growth": "96.1%"}, {"smiles": "Nc1cc(N)ncn1", "growth": "102%"}, {"smiles": "S=C(Sc1ccc(Cl)cc1)Sc1ccc(Cl)cc1", "growth": "-75.6% (active)"}, {"smiles": "CCOc1ccc(C(=O)O)cc1", "growth": "97.9%"}, {"smiles": "COc1cccc(C(=O)NNC(=O)c2cccc3ccccc23)c1", "growth": "102%"}]}, {"test_system": "A498 renal", "assay": "NCI-60 one-dose screen, 48 h (100 = growth as untreated, 0 = no growth, -100 = all killed)", "conditions": "10 µM unless noted", "values": [{"smiles": "NC(=O)N1CCOCC1", "growth": "92.7%"}, {"smiles": "N#Cc1ccc(OC(=O)Nc2c(Cl)cc(Cl)cc2Cl)cc1", "growth": "125%"}, {"smiles": "CCOC(=O)/C(C)=C\\c1ccc(OC)c(OC)c1", "growth": "95.7%"}, {"smiles": "O=S(Cc1ccccc1)/C(=C/NC(=S)Nc1ccccc1)c1ccccc1", "note": "(configuration not stated)", "growth": "120%"}, {"smiles": "C/C(=N\\O)c1ccccn1", "growth": "108%"}, {"smiles": "CC(C)NC(=O)OCc1c(COC(=O)NC(C)C)c(-c2ccc(Cl)cc2)n2c1CCC2", "growth": "44.5%"}, {"smiles": "CC(=O)NNC(=S)/N=C\\C(C(=O)c1ccccc1)=C(/O)c1ccccc1", "growth": "105%"}, {"smiles": "C=CCS(C)(=O)=O", "growth": "105%"}, {"smiles": "O=C(NCc1ccccc1)c1cccc([N+](=O)[O-])c1", "growth": "82.3%"}, {"smiles": "c1ccc(-c2ccc3ccccc3c2)cc1", "growth": "84%"}, {"smiles": "Cc1ccccc1NC(=O)Oc1ccc(Cl)cc1C(=O)c1ccccc1", "growth": "107%"}, {"smiles": "CCC(C)c1c(N)n(S(=O)(=O)c2ccc(C)cc2)oc1=O", "note": "(configuration not stated)", "growth": "113%"}, {"smiles": "O=Cc1c(O)c2ccccc2[nH]c1=O", "growth": "119%"}, {"smiles": "COC(=O)c1ccccc1C(=O)c1c(C)cc(C)cc1C", "growth": "88.9%"}, {"smiles": "N=C(N)c1nn(C2OC(CO)C(O)C2O)c2nc[nH]c(=O)c12", "note": "(configuration not stated)", "growth": "15.4%"}, {"smiles": "COc1cccc(C(=O)O)c1OC", "growth": "97.4%"}, {"smiles": "O=C(O)c1cc(I)ccc1O", "growth": "126%"}, {"smiles": "CC(=O)NNC(=S)N/C=C/c1c(C)ccc([N+](=O)[O-])c1[N+](=O)[O-]", "growth": "105%"}, {"smiles": "NNc1ncnc2c1ncn2C1OC(CO)C(O)C1O", "note": "(configuration not stated)", "growth": "43%"}, {"smiles": "C=CCNC(=S)N/C=C(/C(=O)c1ccccc1)c1ccccc1", "growth": "98%"}, {"smiles": "Cc1ccc(C2CCCCC2)cc1Br", "growth": "88.6%"}, {"smiles": "OCCc1ccc(Cl)cc1", "growth": "106%"}, {"smiles": "C/C(O)=C(/C=N/C(=S)Nc1ccccc1)C(=O)Nc1ccccc1C", "growth": "86.1%"}, {"smiles": "CC1(C)OC(=O)CC1=O", "growth": "88.9%"}, {"smiles": "CN(C)CCOC(=O)Nc1ccc(Cc2ccc(NC(=O)OCCN(C)C)cc2)cc1", "growth": "126% [100 µM]"}, {"smiles": "O=c1nc(Nc2cccc(Cl)c2)oc2cc(Cl)oc(=O)c12", "growth": "103%"}, {"smiles": "OCCNc1ccccc1", "growth": "99.1%"}, {"smiles": "O=C(Oc1ccccc1Cl)c1ccc(Cl)cc1Cl", "growth": "94.2%"}, {"smiles": "COc1cc(OC)c2cc(C(=O)c3ccc(C#N)cc3)c(=O)oc2c1", "growth": "99.1%"}, {"smiles": "CC(C)C1CCC(C)C(O)C1", "note": "(configuration not stated)", "growth": "92%"}, {"smiles": "O=C(NC1CCCCC1)c1ccc(Cl)cc1", "growth": "82.4%"}, {"smiles": "O=C1C=Cc2ccccc2/C1=C/c1[nH]c(=O)[nH]c1O", "growth": "32.7%"}, {"smiles": "NC(CO)(CO)c1ccccc1", "growth": "101%"}, {"smiles": "Nc1cc(N)ncn1", "growth": "93.8%"}, {"smiles": "S=C(Sc1ccc(Cl)cc1)Sc1ccc(Cl)cc1", "growth": "70.6%"}, {"smiles": "CCOc1ccc(C(=O)O)cc1", "growth": "84.7%"}, {"smiles": "COc1cccc(C(=O)NNC(=O)c2cccc3ccccc23)c1", "growth": "105%"}]}]}
